# Shown are actives, neighbours in structure and some others; about 13% of the full set was active somewhere.
# Pf growth 96h = Primary qHTS for delayed death inhibitors of the malarial parasite plastid, 96 hour incubation; P. falciparum luciferase reporter growth, 96 h; Potency, µM (doses to about 28.7 µM), inactives show at the top dose activity change, negative = inhibition, most hits filed as inhibitors; 320,000 tested, 6.9% active; note: potency is the fitted concentration of half-maximal effect
#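 Delayed-death screen, second-generation endpoint: infected erythrocytes, 2% hematocrit, 0.05% parasitemia final; 96 hours at 37 C, 5% CO2; luciferase detection reagent; luminescence decrease equals reduced growth.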
# HCMV inh = qHTS Assay for inhibitors of the human cytomegalovirus (HCMV); AID 1259415, 2018; activity change, negative = inhibition, % at 57.5 µM; 410,000 tested, 4.5% active; HFF cells, HCMV-luciferase reporter, 72 h; hits give low values; in the data active = activity change below about -60%; inconclusive = no clear call, values can overlap the other calls; inactive = above about -39%
#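 Luciferase read-out from HCMV-luciferase-infected HFFs (MOI 1 PFU/cell) 72 h post infection at 37C; compounds added after 16 h cell attachment; activity normalized between buffer-only basal and Salinomycin (10uM) inhibitor controls.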
# HCV inh = qHTS Assay for Inhibitors of Hepatitis C Virus (HCV) | Huh7.5.1 HCVcc-Cre infection, luciferase reporter, 44 h | AID 651820, 2012 | Potency, µM (titrated, usually from 41.8 µM), for inactives: top-dose activity change, negative = inhibition, hits mostly inhibitors | 340,000 tested, 3.4% active; note: potency is the fitted concentration of half-maximal effect
#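 1,000 cells/well; 4 h culture; + compound; + HCVcc-Cre (~0.5 moi); 44 h; luciferase substrate, RT 15 min; read 15 sec.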
# Pf growth 48h = Primary qHTS for delayed death inhibitors of the malarial parasite plastid, 48 hour incubation | P. falciparum luciferase growth in erythrocytes, 48 h | Potency, µM (series often up to 28.7 µM), without a hit: at the highest dose activity change, negative = inhibition, actives largely listed as inhibitors | 310,000 tested, 5.9% active; note: potency is the fitted concentration of half-maximal effect
#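 Luciferase-expressing parasites in RBCs, 2% Hct / 0.1% parasitemia final; RPMI 1640 + 0.5% Albumax; 37 C, 5% CO2, one generation; luminescence read-out, lower signal = inhibition.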
# An asterisk follows results filed as active; ? = inconclusive; / = no result shown. Unless noted, calls come from the whole dose curve; as a rule, active = well fitted inhibition curve with a large enough effect; inconclusive = small, poorly fitted or top-dose-only effect, or another doubt; inactive = no such curve, though single readings can be large or run the other way. % is set by controls: 0 for no effect and ±100 for the full control effect.
SMILES,Pf growth 96h,HCMV inh,HCV inh,Pf growth 48h
Cn1c(CNc2ccc(Cl)cc2)nc2ccccc21,?,296.2,20µM*,37.3%
COc1cc(C2C(C#N)=C(N)Oc3c2ccc2ccccc32)ccc1OCC(=O)Nc1ccccc1C (centres undefined),?,10.4,8.91µM*,10.4µM*
O=C(C1CC1)N1CCN(c2nc3ccc(F)cc3s2)CC1,/,25.5,/,/
Cc1cccnc1NC(=O)CCCN1C(=O)c2ccccc2C1=O,/,7.5,1.8%,-19.3%
C=CCN1C[C@H](COC(=O)c2ccc(C)c(C)c2)Oc2cccc(F)c2S1(=O)=O,/,-7.2,/,/
CCN(CC)CCNc1nc(-n2nc(C)cc2C)nc2sc3c(c12)CC(C)(C)OC3,?,-64.2*,11.2µM*,?
Cc1cccc(N2CCN(C(=O)Cn3ncc4c3-c3ccccc3OC4)CC2)c1C,/,-17.9,/,/
CS(=O)(=O)N(CC(=O)N1CCCC1)Cc1ccc(F)cc1,?,-14.3,5.5%,42.1%
COc1ccc(N=C2SC(CC(=O)Nc3ccccc3)C(=O)N2CCN2CCOCC2)cc1 (centres undefined),-2.2%,-4.2,-3.4%,-5.3%
N/C(=N\OC(=O)CC1CCCCC1)c1ccncc1,?,-3.7,7.8%,16.8%
CCOC(=O)c1cnc2ccc(C(=O)OC)cc2c1NCc1ccco1,?,/,8.6%,15.9%
CCN(CC)S(=O)(=O)c1ccc(N2CCCCC2)c(C(=O)Nc2ccccc2N2CCOCC2)c1,4.15µM*,?,5.62µM*,/
Cc1ccc(CNC(=O)CCCN2C(=O)COc3ccc(C)cc32)cc1,/,-8.1,/,/
Cc1cc(C)cc(NC(=O)Cn2c(=O)n(Cc3ccco3)c(=O)c3oc4ccccc4c32)c1,/,-30.1,/,/
CCOc1ccc(C(=O)Nc2ccccc2N2CCCC2)cc1,?,-76.1*,?,?
COC(=O)c1ccc(N2CCN(S(=O)(=O)c3ccc(C)cc3)CC2)c([N+](=O)[O-])c1,?,3.6,?,?
N#C/C(=C(/O)COC(=O)COc1cccc(Br)c1)c1nc2ccccc2[nH]1,?,-78.4*,0.9%,12.1%
CNC1(C)C2CCC(C2)C1(C)C (centres undefined),6.01µM*,/,/,-12.1%
Cc1ccc(NC(=O)CN(Cc2ccco2)Cc2ccccc2O)cc1C,?,-64.1*,?,?
CC(=O)Nc1ccc(-c2csc(Nc3cccc(C)n3)n2)cc1,6.9%,7.0,12.6µM*,154.6%
COc1cc2c(cc1OC)CN(Cc1ccc(F)cc1)CC2,-3.8%,-20.3,-5.4%,-0.9%
CCc1ccccc1NC(=O)CSc1ncc(S(=O)(=O)c2ccc(C(C)C)cc2)c(N)n1,/,-28.9,/,/
NN=C(c1ccccc1)c1ccccc1,/,26.3,10.0%,/
COc1ccc(NC(c2ccc(F)cc2)c2nnc(-c3ccccc3Cl)o2)cc1Cl (centres undefined),/,9.3,/,/
N#CCSc1nnc(C2CCCCC2)n1Cc1ccccc1,3.29µM*,5.5,3.2%,-15.1%
SMILES,Pf growth 96h,HCMV inh,HCV inh,Pf growth 48h
CCOC(=O)Nc1ccc2c(c1)N(C(=O)CCN1CCN3CCCC3C1)c1ccccc1CC2 (centres undefined),14.7µM*,-35.5,6.0%,-28.3%
CN(C)C(CNC(=O)c1cc(S(=O)(=O)N(C)c2ccccc2)ccc1Cl)c1ccccc1 (centres undefined),-17.9%,?,7.08µM*,?
O=C(Nc1cnn(Cc2ccc(Cl)cc2)c1)c1cccs1,6.57µM*,-15.5,-13.9%,4.65µM*
Cn1c(=O)c2sccc2n2c(CCC(=O)N3CCN(c4cccc(Cl)c4)CC3)nnc12,/,11.7,/,/
COc1ccc(-c2cnc(C)o2)cc1S(=O)(=O)Nc1ccc(C)c(F)c1,/,-0.7,/,/
CCC[C@@H]1C[C@@H](C(=O)N[C@H]([C@@H](C)O)[C@H]2O[C@H](SC)[C@H](O)[C@@H](O)C2O)N(C)C1 (some centres undefined),0.131µM*,26.2,-1.8%,0.0415µM*

# Compound activity deposited in PubChem by National Center for Advancing Translational Sciences (NCATS).
